Cav3 T inh – inhibitors of human Cav3.2 T-type calcium channel; O95180; Cav3.2-expressing cells, Fluo-4 calcium fluorescence FDSS; stronger effect = lower value; B-score at 10 µM; 100,000 compounds, 4% hits; AID 449739;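 active = single-dose well whose peak fluorescence ratio is a statistical outlier from its plate by either plate-standardised score or position-corrected B-score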
CYP2C19 inh – human CYP2C19 inhibition. AID 778. inhibition, % at 5 µM. 96,000 compounds, 21% hits. CYP2C19 Supersomes, luciferin-H EGE luminescence, 30 min;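 active = CYP2C19 inhibition above a set limit at 5 µM in the primary screen, cut at about 50% in these data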;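 also: plate controls were negative control wells for no effect and 2.5 mM tranylcypromine positive control for full effect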
Target sequence (P33261 whole entry, looked up): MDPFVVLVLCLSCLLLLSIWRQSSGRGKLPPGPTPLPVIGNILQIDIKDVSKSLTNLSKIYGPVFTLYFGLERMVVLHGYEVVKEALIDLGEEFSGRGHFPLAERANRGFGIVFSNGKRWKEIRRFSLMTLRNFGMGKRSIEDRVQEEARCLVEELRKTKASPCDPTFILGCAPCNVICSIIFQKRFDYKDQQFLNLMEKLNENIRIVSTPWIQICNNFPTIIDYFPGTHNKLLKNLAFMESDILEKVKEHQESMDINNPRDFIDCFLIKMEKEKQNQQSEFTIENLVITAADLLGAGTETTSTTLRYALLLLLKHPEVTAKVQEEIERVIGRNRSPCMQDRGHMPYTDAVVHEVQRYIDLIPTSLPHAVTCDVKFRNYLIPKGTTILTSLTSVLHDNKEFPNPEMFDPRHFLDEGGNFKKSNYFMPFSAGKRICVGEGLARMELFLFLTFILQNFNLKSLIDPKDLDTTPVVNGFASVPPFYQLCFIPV
CYP2C9 act – increases human cytochrome P450 2C9 activity | 96,000 compounds, 1.4% hits | P11712 | activation factor at 5 µM | recombinant CYP2C9, luciferin-H conversion, luminescence; stronger effect = higher value; factor 1 = untreated enzyme, 0 = blocked;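 active = activation factor of 2 or more for CYP2C9 at a 5 µM dose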;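 also: 0 = sulfaphenazole-blocked wells and 1 = vehicle-only wells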
CYP2C9 inhib – human CYP2C9 inhibition. P11712. CYP2C9 Supersomes, luciferin-H conversion, luminescence. inhibition, % at 5 µM. 96,000 compounds, 20% hits. AID 777;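 active = blocking of liver enzyme CYP2C9 beyond about 50% at 5 µM, limit read from the data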
CYP2C19 act – increases human CYP2C19 enzyme activity | P33261 | recombinant CYP2C19, luciferin-H EGE luminescence; stronger effect = higher value; 0 = fully inhibited enzyme, 1 = untreated enzyme | activation factor at 5 µM | 96,000 tested, under 10 active | AID 1025;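 active = activation factor of at least 2 at 5 µM in the primary screen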;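 also: 0 = wells with 2.5 mM tranylcypromine and 1 = vehicle-only wells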
* marks the source's active call; other numbers are inactive results; . = no result shown. Only some compounds are listed: those with a hit (about 27% of all), similar ones and a draw of the others.

SMILES	Cav3 T inh	CYP2C19 inh	CYP2C9 act	CYP2C9 inhib	CYP2C19 act
O=C(COc1ccc(Cl)cc1)NCCSCc1cccc(Cl)c1	-4.3*	45	0.7	28	0.6
Cn1nc(-c2ccc(Cl)cc2)c2cc(C(=O)NCCCN3CCOCC3)sc21	-1.7	29	0.4	58*	0.7
S=C(Nc1ccccc1)N1CCn2c1nc1ccccc12	0.12	5	0.9	9	1
COc1ccc(-c2nc3ccccc3c(C(=O)Nc3ccc(S(=O)(=O)Nc4cc(C)on4)cc3)c2C)cc1	2.1	-21	1.1	-8	1.2
C=CCOCCN1C(=O)C2C(c3ccccc3)C=CC(c3ccccc3)C2C1=O (configuration not stated)	-3.3*	66*	0.6	40	0.3
Cc1ccc(CN2CCSc3ccc(C(=O)N4CCN(c5ncccn5)CC4)cc32)cc1	-2.5	97*	0.1	93*	0
CCCn1c(Nc2ccccc2C)nc2ccccc21	-0.088	.	.	.	.
Cc1cc(S(=O)(=O)N2CC(=O)N(CCc3ccccc3)C(=O)C2)ccc1F	0.022	10	0.9	8	0.9
Cc1ccc(NC(=O)NCCN2C(=O)C3C4C=CC(C4)C3C2=O)cc1 (configuration not stated)	0.33	91*	0.9	13	0.1
COC(=O)CN1C(=O)C(O)(CC(=O)c2ccccc2)c2ccccc21 (configuration not stated)	-1.2	51*	0.9	13	0.5
O=C(CCCn1c(=S)[nH]c2ccccc2c1=O)N1CCCCC1	-0.0064	81*	0.7	34	0.2
CC(C)n1cnc2c(N(C)c3ccccc3)nc(N(CCN(C)C)Cc3ccccc3)nc21	-2.4	.	.	.	.
COc1ccccc1N1CCN(S(=O)(=O)c2cc(C)sc2C)CC1	-1.6	42	0.7	35	0.6
COc1ccc(C2=Nn3c(nnc3-c3ccc(OC)cc3)SC2)cc1	-7.2*	22	0.5	52*	0.8
Cc1nnc(SCC(=O)NCCN2C(=O)CSC2=O)s1	0.21	-1	1.1	-6	1
O=C(CN1CCCCCC1)Nc1ccc(F)c(F)c1F	0.16	72*	0.9	8	0.3
CCOC(=O)CC(=O)CSc1nc2nc(C)cc(C)n2n1	1.8	19	0.8	17	0.8
O=C(NC1CCCCC1)C(c1ccc(Cl)cc1)N1CCC2(CC1)OCCO2 (configuration not stated)	-1.3	23	0.9	9	0.8
O=C(OCc1nnc(-c2ccc(Cl)cc2)o1)c1ccc(=O)n(Cc2ccccc2)n1	-1.8	11	1.8	-81	0.9
Cc1ccc(C(=O)OCC(=O)N2CC(=O)Nc3ccccc32)s1	-0.0062	21	1	3	0.8
Cn1c(C(O)c2ccc(Cl)cc2)nc(Cl)c1Cl (configuration not stated)	-0.95	91*	0.9	15	0.1
CN(C(=O)Cc1ccccc1)n1cnnc1	-0.014	.	.	.	.
COc1c(C)cc(Br)cc1C(=O)Nc1cccc(-c2nc3ncccc3o2)c1	-1.3	92*	0.5	54*	0.1
CN(C)CCC(=O)NCC1OCCc2ccccc21 (configuration not stated)	.	-5	1	0	1
O=C(NCCSc1c[nH]c2ccccc12)C1CC1	0.049	16	0.7	25	0.8
SMILES	Cav3 T inh	CYP2C19 inh	CYP2C9 act	CYP2C9 inhib	CYP2C19 act
COc1cccc(C2=NOC(C(=O)NC(C)(C)C)C2)c1 (configuration not stated)	1.1	28	1	-3	0.7
CC1=NN(c2ccc(C)c(C)c2)C(=O)C1C(c1cccc(O)c1)C1C(=O)N(c2ccc(C)c(C)c2)N=C1C (configuration not stated)	-3.3	24	0.4	61*	0.8
COc1ccccc1NC(=O)NCc1ccc2c(c1)OCO2	0.13	54*	1.1	-6	0.5
C=C(C)Cn1c(-c2ccccc2)nc2ccccc21	-4.1*	69*	0.6	42	0.3
COc1cccc(NC(=O)CN2CCC(C)CC2)c1	1.7	90*	0.5	54*	0.1
O=C(c1ccccc1Cl)N1CCc2ccccc2C1	0.36	.	.	.	.
O=C(C(c1ccccc1)N1CCOCC1)N1CCOCC1 (configuration not stated)	-0.047	-1	1	0	1
CCOc1ccc(Br)cc1S(=O)(=O)NCCN(C)C	0.86	-14	1.1	-8	1.1
CCOC(=O)c1cnc(SCC(=O)Nc2nc(C)c(C)s2)nc1N	-1.1	51*	0.1	91*	0.5
CS(=O)(=O)n1nc(-c2ccc(Cl)cc2)nc1SCc1ccccc1	-3.9	51*	0.3	69*	0.5
C=C(C)CN1C(=O)c2ccccc2C1=O	-1.8	18	1	3	0.8
CN1CCN(c2oc(-c3ccco3)nc2S(=O)(=O)c2ccccc2)CC1	-0.016	4	0.7	29	1
Cc1ccc(C(=O)N2CCN(c3ccc(NC(=O)c4cccnc4)cc3)CC2)cc1	0.59	35	0.3	74*	0.7
CCN(CCNC(=O)Cn1cc2c(n1)CCCC2)c1ccccc1	-0.38	72*	0.3	69*	0.3
COc1cc2c(cc1NC(=S)Nc1cccc(C(F)(F)F)c1)oc1ccccc12	-0.46	70*	0.2	79*	0.3
O=C(Nc1ccc(Oc2ccc(NC(=O)C3CCCO3)cc2)cc1)C1CCCO1 (configuration not stated)	-0.56	26	0.5	54*	0.7
O=C1NC2=C(C(=O)c3ccccc32)C(c2ccccc2)N1 (configuration not stated)	-1.4	19	0.8	24	0.8
COc1ccccc1CNC(=O)CCN1C(=O)COc2ccc(C)cc21	0.043	62*	0.9	10	0.4
CCOC(=O)Cn1c(=O)c2c(nc(N3CCCCC3)n2Cc2ccccc2)n(C)c1=O	.	17	0.7	31	0.8
CCOC(=O)c1ccc(NC(=O)CC2C(=O)N(c3ccccc3)C(=O)N2CCCOC)cc1 (configuration not stated)	-0.14	92*	0.2	79*	0.1
O=C(COC(=O)c1cccnc1)c1ccc(Cl)c(Cl)c1	-1.4	77*	0.6	39	0.2
O=C(CCn1nnc(-c2cccs2)n1)N1CCc2ccccc2C1	-1.5	26	0.8	22	0.7
O=C(c1cccs1)N1CCN(C/C=C/c2ccccc2)CC1	0.7	60*	0.5	52*	0.4
COc1ccccc1Cn1nnc2c(=O)[nH]c(C3CCN(C(=O)c4ccccc4Cl)CC3)nc21	0.87	75*	0.1	94*	0.2
CCc1ccc(N(C(=O)c2ccco2)C(C(=O)NC2CCCC2)c2ccco2)cc1 (configuration not stated)	-1.9	.	.	.	.
O=C(NCCc1ccccc1)C1CCCN(S(=O)(=O)c2cccnc2)C1 (configuration not stated)	0.9	12	0.8	16	0.9
CC(C)Cc1nnc(NC(=O)c2ccc([N+](=O)[O-])cc2)s1	0.022	10	1.3	-27	0.9
O=C(NCc1ccccc1)c1cc(S(=O)(=O)N2CCOCC2)ccc1F	0.93	14	0.9	9	0.9

Bioassay records from PubChem.
